Only some compounds are listed: those with a hit (about 18% of all), similar ones and a draw of the others.
IL-1B inflam inh: inhibitors of inflammasome signaling (IL-1 beta secretion); THP-1 LPS/ATP IL-1B secretion, AlphaLISA, 16 h; hits give low values; activity change, % at 57.5 µM; 4.7% of 360,000 active; AID 743279; in the data active = activity change below about -50%; inconclusive = mostly about -30% to -49%
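Secreted IL-1B measured by AlphaLISA bead assay after 16 h compound exposure of THP-1 cells; compounds (final up to 57.5 uM) added 1 h before LPS (250 ng/mL) and ATP (1.25 mM) stimulation; lower signal means less secretion.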
CtBP-E1A blk: blocks the CtBP interaction with E1A. activity change, % (no concentration beside the values). 0.49% of 340,000 active. AlphaScreen GST-E1A/His-CtBP binding, 1536-well; hits give low values; in the data active = activity change below about -65%; inconclusive = mostly about -30% to -63%
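Homogeneous bead-based format: GST-tagged E1A captured on glutathione donor beads, His-tagged CtBP on nickel acceptor beads; compounds precede bead addition by 2 h at 37 °C.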
TDP1 cell noCPT: qHTS for Inhibitors of human tyrosyl-DNA phosphodiesterase 1 (TDP1): qHTS in cells in absence of CPT; DT40 Tdp1-/- hTDP1 cells, no CPT, ATP luminescence, 48 h; 15% of 420,000 active; Potency, µM (doses to about 46.2 µM), for the others: at the top dose activity change, negative = growth inhibition, actives largely listed as inhibitors; note: potency is the fitted concentration of half-maximal effect; nearly all actives have a fitted effect of over 55% in size
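No-CPT arm: Tdp1-/-;hTDP1 DT40 cells (400/well) plus compounds, incubated ≥48 hr at 37 °C. Readout CellTiter-Glo luminescence.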
Six1-Eya2 inh: inhibitors of human Six1/Eya2 interaction | AID 651725 | Q15475+O00167 | 0.56% of 360,000 active | AlphaScreen GST-Six1/His-Eya2 binding, biochemical; hits give low values | activity change, % (concentration not given with the values); in the data active = activity change below about -65%; inconclusive = mostly about -30% to -63%
Target sequence (O00167 whole entry, looked up): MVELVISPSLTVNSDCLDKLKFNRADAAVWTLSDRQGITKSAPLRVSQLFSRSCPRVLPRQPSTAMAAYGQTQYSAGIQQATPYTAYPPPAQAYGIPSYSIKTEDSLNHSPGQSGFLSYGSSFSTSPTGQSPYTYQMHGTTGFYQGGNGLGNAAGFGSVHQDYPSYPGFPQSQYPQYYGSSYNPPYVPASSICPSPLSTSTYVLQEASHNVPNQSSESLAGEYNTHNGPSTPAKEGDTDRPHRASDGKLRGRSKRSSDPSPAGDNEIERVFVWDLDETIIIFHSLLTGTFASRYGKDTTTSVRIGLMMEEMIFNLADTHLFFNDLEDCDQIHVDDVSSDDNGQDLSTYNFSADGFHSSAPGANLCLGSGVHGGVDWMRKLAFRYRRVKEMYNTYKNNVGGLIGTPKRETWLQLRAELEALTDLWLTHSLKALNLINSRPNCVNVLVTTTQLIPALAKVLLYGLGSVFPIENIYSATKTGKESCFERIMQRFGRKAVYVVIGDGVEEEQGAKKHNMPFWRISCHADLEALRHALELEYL
Target sequence (Q15475 whole entry, looked up): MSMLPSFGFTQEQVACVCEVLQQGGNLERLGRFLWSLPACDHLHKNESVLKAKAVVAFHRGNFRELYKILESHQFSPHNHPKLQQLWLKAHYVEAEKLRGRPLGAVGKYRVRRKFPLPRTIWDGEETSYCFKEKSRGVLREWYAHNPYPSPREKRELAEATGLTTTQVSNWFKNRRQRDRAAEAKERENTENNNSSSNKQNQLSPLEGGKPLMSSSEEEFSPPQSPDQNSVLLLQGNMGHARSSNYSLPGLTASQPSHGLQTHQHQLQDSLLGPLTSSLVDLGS
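Homogeneous AlphaScreen proximity assay pairing GST-Six1 with His-tagged Eya2 (added as 5X mix: 250 nM and 500 nM) in 50 mM Tris pH 8.0, 300 mM NaCl, 1 mM TCEP. Glutathione donor and nickel acceptor beads; 1 h, 37 °C, dark.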
TDP1 inh: inhibitors of human tyrosyl-DNA phosphodiesterase TDP1. Q9NUW8. recombinant TDP1, AlphaScreen DNA substrate cleavage. Potency, µM (series often up to 130 µM), inactives show top-dose activity change, negative = inhibition, most hits filed as inhibitors. 0.28% of 350,000 active; note: potency is the fitted concentration of half-maximal effect; nearly all actives have a fitted effect of over 40% in size
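Tdp1 1 nM final; 15 min RT w/ cpd; substrate 15 nM, 5 min; beads 10 ug/ml, 10 min; AlphaScreen read. Neg ctrl: no enzyme.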
TDP1 cell CPT: growth inhibition of DT40 Tdp1-/-;hTDP1 cells with camptothecin (screen for TDP1 inhibitors). AID 686979. chicken DT40 Tdp1-/-;hTDP1 cells + 20 nM CPT, ATP luminescence, 48 h. 12% of 420,000 active. Potency, µM (highest dose often 46.2 µM), for the others: top-dose activity change, negative = growth inhibition, hits mostly inhibitors; note: potency is the fitted concentration of half-maximal effect; nearly all actives have a fitted effect of over 55% in size
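Chicken DT40 Tdp1-/- cells stably complemented with human TDP1 were seeded at 400 cells/well in medium containing 20 nM camptothecin, exposed to pin-transferred compounds, and grown at 37 °C for at least 48 hr. Viability was read as ATP luminescence.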
* marks the source's active call; other numbers are inactive results; ? = inconclusive; . = no result shown; [ ] = another dose, or the depositor's remark. Unless noted, calls come from the whole dose curve; as a rule, active = well fitted curve in the direction sought with a large enough effect; inconclusive = small, poorly fitted or top-dose-only effect, or another doubt; inactive = no such curve, though single readings can be large; an effect the other way counts as inactive or inconclusive. % is set by controls: 0 for no effect and ±100 for the full control effect.

SMILES	IL-1B inflam inh	CtBP-E1A blk	TDP1 cell noCPT	Six1-Eya2 inh	TDP1 inh	TDP1 cell CPT
O=C(NCC1CC1)C1Cc2c(-c3cccc(F)c3)ccnc2O1 (stereo not drawn)	-14	8	?	4	.	-8%
CS(=O)(=O)c1ccc(Cl)c(NC(=O)CSc2nnc3n2CCCCC3)c1	24	2	10%	6	.	-13%
CCC(c1nnnn1C1CCCCC1)N(Cc1ccco1)Cc1cc2ccc(OC)cc2[nH]c1=O (stereo not drawn)	-58*	-1	16µM*	5	9%	?
CN(C(=O)c1cccc(NC(=O)Cc2ccc(NC(=O)C3CCCN(C(=O)C4CCC4)C3)cc2)c1)C1CC1 (stereo not drawn)	16	2	?	7	.	?
CCOCCCNC(=O)CN1C(=O)/C(=C\c2ccc(C)cc2)Sc2ccccc21	2	-3	?	-5	0%	21µM*
CN(CC(=O)Nc1cccc(F)c1)C(=O)c1cn(-c2ccccc2)nc1-c1ccc(Cl)cc1	-60*	.	?	-3	0%	?
N#C/C(=C\c1cccs1)C(=O)Nc1ccccn1	10	5	4%	4	0%	?
COc1ccc2c(c1)c1c(c(=O)n(-c3cccc(C)c3)c(=O)n1CC(=O)N1CCCC1)n2C	.	.	?	.	6%	?
O=C(O)c1ccc2c(c1)[C@@H]1C=CC[C@@H]1[C@H](c1ccccn1)N2	5	-16	0%	-77*	.	-9%
Cc1nc(NCc2ccccc2)sc1C(=O)Nc1ccccc1	-6	-3	?	5	2%	-1%
CN(C)C(=O)c1cc([N+](=O)[O-])ccc1O	20	0	-1%	23	.	-21%
c1ccc2c(c1)oc1c(N3CCN(Cc4ccc5c(c4)OCO5)CC3)ncnc12	-27	-7	23µM*	-10	10%	23µM*
CC(C)(C)OC(=O)NCCCC[C@H](NC(=O)c1nc[nH]c1C(=O)NCC(=O)OCc1ccccc1)C(=O)OC(C)(C)C	-1	-24	?	0	.	15µM*
Cc1sc2nc(CSc3ccccc3)nc(N3CCC(C(N)=O)CC3)c2c1C	-63*	.	21µM*	-7	2%	?
Cc1cc(C)n(-c2nc(NCCCN(C)C)c3c4c(sc3n2)CCCC4)n1	-28	-3	?	5	3%	?
Cc1ccc2ccccc2[n+]1CCCCI	.	.	-9%	.	.	-19%
CCCc1c(C)nn(C(=O)/C(C#N)=N/Nc2ccccc2[N+](=O)[O-])c1C	1	-5	-21%	-9	5%	-5%
O=C(Nc1ncc(Cc2ccccc2Cl)s1)c1ccc2c(c1)CC(c1ccccc1)OC2=O (stereo not drawn)	.	.	-28%	.	10%	-22%
Cc1nc(NCC2CCCO2)nc2c1C(=O)CC(C)C2 (stereo not drawn)	-2	10	-4%	5	4%	-5%
O=C(CCC1CCN(C(=O)C2CC=CCC2)CC1)Nc1ccccc1 (stereo not drawn)	18	3	21µM*	0	.	?
CC(C)CC(N)C(=O)OCc1ccc([N+](=O)[O-])cc1 (stereo not drawn)	17	10	-14%	9	0%	0%
COCCCNC(=O)c1cc2c(=O)oc3ccc(C)cc3c2s1	.	.	5.8µM*	.	5%	6.5µM*
CN(C)c1nc(N(C)C)nc(N(C#N)CN2C(=O)c3ccccc3S2(=O)=O)n1	10	-1	-5%	7	7%	2%
Cc1nc(Cl)c(S(N)(=O)=O)c(C)c1Cl	41	2	1%	10	5%	6%
CCOc1cc2[nH]c(=S)n(Cc3ccc(C)o3)c(=O)c2cc1OCC	6	-3	-30%	1	9%	29µM*
SMILES	IL-1B inflam inh	CtBP-E1A blk	TDP1 cell noCPT	Six1-Eya2 inh	TDP1 inh	TDP1 cell CPT
CCOC(=O)C1CCN(C(=O)COC(=O)CNS(=O)(=O)c2ccc(SC)c([N+](=O)[O-])c2)CC1	18	1	-14%	-7	.	-21%
Cc1c(CCCl)c(Cl)n2c(nc3ccccc32)c1C#N	-113*	4	0.65µM*	1	.	0.92µM*
O=[N+]([O-])c1ccc(Sc2cccc[n+]2[O-])c2nonc12	-98*	-68*	0.021µM*	-68*	9%	0.0058µM*
COc1ccc(OC(C)C(=O)N2CCc3ccccc3C2)cc1 (stereo not drawn)	35	4	21µM*	4	7%	?
NC1=NC[C@@H](Cc2ccc(O)cc2)N1CCc1cc(C(F)(F)F)cc(C(F)(F)F)c1	?	0	21µM*	1	4%	?
O=C1NC(Cc2ccccc2)c2nc3cc(F)ccc3c(=O)n2-c2ccc(Cl)cc21 (stereo not drawn)	.	.	.	.	0%	.
CN(C)C(=O)c1ccc(-c2cncnc2Nc2ccc(F)cc2)cc1	.	.	8%	.	.	-4%
COC(=O)C(CCSC)NS(=O)(=O)c1ccccc1Br (stereo not drawn)	.	.	.	.	9%	.
CC(C)Nc1nnc(SC(C)C(=O)NCc2ccc3c(c2)OCO3)s1 (stereo not drawn)	27	3	-1%	-5	0%	30%
FC(F)(F)c1cc(-c2ccccc2)nc2ncnn12	-4	-3	-3%	0	7%	-23%
C/C(=N\NC(=O)c1cc(-c2cccc(OC(C)C)c2)nc2ccccc12)c1cccnc1	-3	0	?	0	5%[56.1 µM]	10µM*
COCCN=C1Sc2nc3ccc(C)cc3cc2CN1Cc1ccco1	-8	-1	?	-9	3%	?
Nc1nnc(-c2cccc([N+](=O)[O-])c2)s1	-15	-2	-21%	-2	6%	3%
CCOCCCn1c(C)nc2c[n+](CC(=O)c3ccc4ccccc4c3)cc(Br)c21	-58*	-13	2.6µM*	2	1%	2.3µM*
C/C(=N\NC(=O)Cc1c(F)cccc1Cl)c1cccnc1	17	4	1%	0	2%[56.1 µM]	3%
COCc1cc(C)nc(OCC(=O)N/N=C/c2ccccc2O)c1C#N	128	-84*	?	-91*	3%	?
CCc1cccc(-n2c(C)nc3c(cnn3-c3ccc(Cl)cc3)c2=O)c1	.	.	4.1µM*	.	-2%	5.8µM*
Cc1c(/C=N\NC(=O)c2c[nH]c3ccccc23)cnn1C	7	-10	-12%	1	5%	-2%
Cc1oc(C(=O)Nc2ccc(O)cc2)cc1COc1ccccc1	-6	-6	16µM*	-6	7%	?

Assay outcomes: PubChem BioAssay, National Center for Advancing Translational Sciences (NCATS)
